Bioassay records from PubChem BioAssay.
This is a sample that favours compounds with a hit; in the whole collection about 19% have one here.
HT1080 IDH1KD tx: kills HT-1080 cells with IDH1 knockdown; HT-1080 IDH1 knockdown viability, ATP luminescence, 48 h; Potency, µM (highest dose often 46.1 µM), inactives show at the top dose activity, negative = toxicity, actives largely listed as cytotoxic; hit rate 2% among 360,000; AID 686971;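 further: potency means the concentration at half of the fitted maximal effect; 0% = DMSO wells and -100% = cell-free medium wells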
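Luminescent ATP read-out (CellTiter-Glo, 10 min at room temperature) after 48 h compound exposure at 37 °C gave viability of IDH1-knockdown HT-1080 cells. Activity was normalised to DMSO and cell-free wells, then fitted as concentration-response curves.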
DT40 TDP1 no CPT: qHTS for Inhibitors of human tyrosyl-DNA phosphodiesterase 1 (TDP1): qHTS in cells in absence of CPT; DT40 Tdp1-/- hTDP1 cells, no CPT, ATP luminescence, 48 h; Potency, µM (top dose mostly 46.2 µM), for the others: top-dose activity change, negative = growth inhibition, actives largely listed as inhibitors; hit rate 15% among 420,000; further: potency means the concentration at half of the fitted maximal effect; nearly all actives have a fitted effect of over 55% in size
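Camptothecin absent (DMSO only). Human TDP1-complemented DT40 knockout cells, 400 cells/well, 37 °C for minimum 48 hr; ATP measured via CellTiter-Glo, 30 min dark incubation, luminescence.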
IL-1B inflam inh: blocks inflammasome-driven IL-1 beta release; AID 743279; THP-1 LPS/ATP IL-1B secretion, AlphaLISA, 16 h; active compounds read low; activity change, % at 57.5 µM; hit rate 4.7% among 360,000; in the data active means activity change below about -50%; inconclusive means mostly about -30% to -49%
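THP-1 cells pretreated 1 hr with compounds (up to 57.5 uM final), then stimulated with LPS (250 ng/mL final) plus ATP (1.25 mM final); secreted IL-1B measured by AlphaLISA after 16 hr, decreased signal indicating inhibition.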
HT1080NT lethal: kills 2HG-producing HT-1080-NT fibrosarcoma cells; Potency, µM (top dose mostly 46.1 µM), for the others: at the top dose activity, negative = less viability, actives largely listed as cytotoxic; HT-1080-NT fibrosarcoma viability, CellTiter-Glo ATP luminescence, 48 h; AID 686970; hit rate 1.6% among 360,000;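 further: NT is the 2HG producing partner of a matched IDH1 knockdown line; potency means the concentration at half of the fitted maximal effect; 0% = DMSO-treated cells and -100% = media-only wells without cells; nearly all actives have a fitted effect of over 55% in size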
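HT-1080-NT; 750 cells/well; 5% FBS RPMI; 48 h compound, 37 degrees C; CellTiter-Glo luminescence; curve fitting and curve-class assignment.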
DT40 TDP1 CPT: DT40-hTDP1 cell growth loss with CPT; chicken DT40 Tdp1-/-;hTDP1 cells + 20 nM CPT, ATP luminescence, 48 h; Potency, µM (top dose mostly 46.2 µM), inactives show at the top dose activity change, negative = growth inhibition, actives largely listed as inhibitors; hit rate 12% among 420,000; AID 686979; further: potency means the concentration at half of the fitted maximal effect; nearly all actives have a fitted effect of over 55% in size
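Cell growth measured by CellTiter-Glo luminescence after a minimum 48 h, 37 C compound exposure with 20 nM CPT in Tdp1-knockout DT40 cells stably expressing hTDP1, seeded 400/well; qHTS titration format.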
Starred values were filed as active, the others as inactive; i = inactive; ? = inconclusive; . = no result shown; [ ] = remark or other dose. Unless noted, the call rests on the fitted dose curve; in most records, active means well fitted curve in the direction sought with a large enough effect; inconclusive means small, poorly fitted or top-dose-only effect, or another doubt; inactive means no such curve, though single readings can be large; an effect the other way counts as inactive or inconclusive. Unless noted, on the % scale 0 is the no-effect control and ±100 the full control effect.

SMILES | HT1080 IDH1KD tx | DT40 TDP1 no CPT | IL-1B inflam inh | HT1080NT lethal | DT40 TDP1 CPT
CCOc1ccc(-n2c(SCC(=O)Nc3ccc(CC)cc3)nc3c(oc4ccccc43)c2=O)cc1 | . | ? | . | . | 1%
CC1(Cc2ccccc2C#N)C(=O)Nc2ccc(-c3ccccc3)cc21 (configuration not stated) | ? | ? | -18 | -25% | ?
CCOc1cc(/C=N/NC(=O)N/N=C/c2ccc(O)c(OCC)c2)ccc1O | 2.6µM* | 2.9µM* | ? | 1.8µM* | 2.6µM*
COc1ccc(CNc2nc3ccccc3n2CCN2CCCCC2)cc1 | -21% | 21µM* | ? | -18% | 18µM*
CCN1CCN(C(=O)N2CCOCC2)CC1 | 20% | -6% | -2 | 16% | 1%
COc1ccc(C2NC(=S)NC3=C2CCCC3=C2SCCS2)cc1 (configuration not stated) | 6.5µM* | 2.9µM* | -82* | 9.2µM* | 2.3µM*
Cc1ccccc1NC(=O)C1CCN(c2cc(-c3ccccc3)nc3ncnn23)CC1 | -20% | 21µM* | ? | -22% | 15µM*
COc1cc(=O)n2c(c1C(=O)NC(C)c1ccco1)CCN(Cc1ccc3nsnc3c1)CC2 (configuration not stated) | . | 5% | . | . | 3%
Fc1ccc(OCCOCCN2CCNCC2)cc1 | 3% | -16% | 12 | 3% | -1%
COc1ccc2c(c1)c1c(c(=O)n(-c3cccc(C)c3)c(=O)n1Cc1cccc(Cl)c1)n2C | . | 5.8µM* | . | . | 7.3µM*
Cc1onc(-c2c(F)cccc2Cl)c1C(=O)NC1CCCCCC1 | -11% | 29µM* | 1 | 18% | ?
COc1ccc(-c2csc3ncnc(N4CCN(c5ccccc5[N+](=O)[O-])CC4)c23)cc1 | -29% | 18µM* | -6 | -23% | ?
CCOC(=O)c1cc(-c2ccc(F)cc2)n(CCC(=O)NCCc2ccc(C)cc2)c1C | . | 21µM* | . | . | ?
C/C(N)=C(/C#N)C(=O)COC(=O)CNS(=O)(=O)c1ccc(F)c(F)c1F | 2% | -34% | -23 | 4% | -17%
COc1cccc(S(=O)(=O)N(C)C[C@@H]2Oc3ncc(C#CCN(C)C)cc3C(=O)N([C@H](C)CO)C[C@H]2C)c1 | 4% | ? | -16 | 5% | -21%
Cc1ccc(NC(=O)C2CCCN2S(=O)(=O)c2ccc3c(c2)CCCC(=O)N3)cc1C (configuration not stated) | . | 21µM* | . | . | ?
Cc1cccc(Nc2nnc(SCC3CCCCO3)s2)c1 (configuration not stated) | -16% | ? | -5 | -3% | 23µM*
COc1ccc(Nc2ncnc3c2cnn3Cc2ccccc2)cc1 | -18% | ? | -54* | ? | ?
O=C(NC1CCSc2ccccc21)c1ccc(Cl)c(S(=O)(=O)N2CCOCC2)c1 (configuration not stated) | -1% | ? | 0 | -4% | ?
Cc1cccc(-n2ccc(=O)c(C(=O)O)n2)c1 | 5% | -1% | 2 | 14% | 22%
CCN(c1ccccc1)S(=O)(=O)c1cc(C(=O)Nc2cccc(Cl)c2)ccc1F | ? | ? | -10 | ? | ?
CC1C(=O)N(Cc2cn(Cc3ccco3)nn2)CCS(=O)(=O)N1Cc1ccc(-c2ccc(F)cc2Cl)cc1 (configuration not stated) | ? | ? | -19 | -27% | ?
CCC(O)(CC)C(=O)N/N=C/c1cc(Br)cc(Br)c1O | ? | 15µM* | 77 | ? | 21µM*
O=C(CNc1cccc(S(=O)(=O)N2CCCC2)c1)Nc1ccc(C(F)(F)F)cc1 | -26% | 15µM* | ? | -18% | 16µM*
Cc1cccc(NC(=O)COC(=O)c2ccccc2SCC(=O)N2CCCC2)c1 | -5% | -26% | 8 | -2% | -5%
SMILES | HT1080 IDH1KD tx | DT40 TDP1 no CPT | IL-1B inflam inh | HT1080NT lethal | DT40 TDP1 CPT
O=C(CN1CCN(C(=O)C2CCCO2)CC1)Nc1cc(Cl)ccc1Cl (configuration not stated) | -6% | -7% | 18 | -8% | ?
NNC(=O)c1ccc(COc2ccc3ccccc3c2)cc1 | -17% | 21µM* | 33 | ? | ?
Cc1noc(/C=C/c2cccs2)c1S(=O)(=O)N1CCC(C(=O)NCCCN2CCCC(C)C2)CC1 (configuration not stated) | -25% | ? | -51* | -3% | ?
Brc1ccc(C2Nc3cccc4cccc(c34)N2)cc1 | -16% | -25% | 0 | -13% | ?
COCCNc1nc(NCc2ccccc2F)c2sccc2n1 | -28% | 18µM* | -19 | -19% | 18µM*
Cc1nc(C)c(-c2ccc(SCC(=O)Nc3ccccc3F)nn2)s1 | . | 15µM* | . | . | ?
COc1ccccc1C(=O)Nc1nc2nc(C)cc(=O)n2[nH]1 | . | ? | . | . | -12%
C/C(=C/C(=O)O)C(=O)Nc1cccc(C(F)(F)F)c1 | 20% | -8% | 4 | 13% | ?
CC(C)OC(=O)c1cccc(NC(=O)c2ccccc2)c1 | -6% | 13µM* | -3 | -3% | 13µM*
COc1ccc(S(=O)(=O)N2CCOC23CCN(S(=O)(=O)c2cc(C)ccc2C)CC3)cc1 | 5% | ? | -1 | -2% | 21µM*
Cc1ccc(/C=N/NC(=O)Cc2c[nH]c3ccccc23)c(C)c1 | ? | ? | ? | ? | -24%
Cc1cc(NC(=O)c2ccccc2)nc2c1c(=O)oc1ccccc12 | 7% | ? | 0 | 3% | ?
CNC[C@@H]1OCc2ccccc2-c2c(n(C)c3ccccc23)C(=O)N([C@H](C)CO)C[C@@H]1C | 2% | 18µM* | -18 | -21% | ?
O=C(Cc1c[nH]c2ccccc12)NCc1ccc(Cl)cc1Cl | 0% | 1% | 12 | -1% | -10%
CCOc1ccc(CNC(=O)C2CCCN(S(=O)(=O)N3CCC(C)CC3)C2)cc1OC (configuration not stated) | -1% | ? | -14 | 0% | ?
COc1ccc(C(=O)N2CCC3(CC2)CN(c2ccccn2)C3)cc1 | . | ? | . | . | -10%
Cc1c(NC(=O)c2cc(=O)[nH]c3ccccc23)c(=O)n(-c2ccccc2)n1C | -1% | 24% | 19 | 0% | 1%
CC(c1nc2ccccc2[nH]1)n1c(-c2ccncc2)nc2ccccc21 (configuration not stated) | 21% | -7% | 13 | 24% | -11%
